From PubChem
rCAG binder = binders of r(CAG) RNA repeats, primary screen, biochemical, fluorescence; AID 651821, 2012; inhibition, % at 3 µM; hit rate 1.3% among 370,000; r(CAG) RNA repeat, TO-PRO-1 dye displacement fluorescence;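 active = inhibition above the plate cutoff, the mean of all test compounds on that plate plus 3 SD, cut at about 35% in these data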;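 also: higher means more dye released from RNA so lower well fluorescence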
bovine MsrA act = bovine MsrA enzyme activators, primary screen, biochemical, absorbance, HTS; Methionine sulfoxide reductase A (Bos taurus); purified bovine MsrA, absorbance read-out; activation, % at 10.6 µM; hit rate 0.3% among 360,000; in the data active = activation above about 7.5%
PG9 Ab binder = binders of HIV-1 gp120 antibody PG9, primary screen, biochemical, TR-FRET | HIV-1 gp120 / PG9 antibody interaction | TR-FRET gp120-PG9 antibody binding | inhibition, % at 6.7 µM | hit rate 0.43% among 360,000 | AID 624416, 2012; in the data active = inhibition above about 8.5%
sPLA2-III inh = human group III sPLA2 inhibitors, primary screen, biochemical, QFRET, BODIPY PC-A2 liposome substrate; Group 3 secretory phospholipase A2 (Homo sapiens), Q9NZ20; QFRET BODIPY PC-A2 liposome hydrolysis, fluorescence; inhibition, % at 12.2 µM; hit rate 0.56% among 370,000;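 active = inhibition above mean plus 3 SD of compounds lying within the high and low control bounds, cut at about 19% in these data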
Target sequence (Q9NZ20 whole entry, looked up): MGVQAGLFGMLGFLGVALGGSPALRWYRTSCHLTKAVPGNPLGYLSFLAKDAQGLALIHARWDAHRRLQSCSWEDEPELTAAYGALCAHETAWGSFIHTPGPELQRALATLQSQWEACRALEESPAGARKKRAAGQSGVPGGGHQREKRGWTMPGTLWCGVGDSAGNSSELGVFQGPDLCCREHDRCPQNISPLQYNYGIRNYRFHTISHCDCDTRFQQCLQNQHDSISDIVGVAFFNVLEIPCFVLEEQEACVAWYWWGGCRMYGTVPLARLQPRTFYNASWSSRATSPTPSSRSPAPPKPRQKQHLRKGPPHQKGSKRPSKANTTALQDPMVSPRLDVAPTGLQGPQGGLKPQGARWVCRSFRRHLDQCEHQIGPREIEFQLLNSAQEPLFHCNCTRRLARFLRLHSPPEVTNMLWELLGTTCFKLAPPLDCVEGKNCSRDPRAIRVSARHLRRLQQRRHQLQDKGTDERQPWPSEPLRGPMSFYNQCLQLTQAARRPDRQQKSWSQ
MsrA inhibitor = bovine MsrA enzyme inhibitors, primary screen, biochemical, absorbance, HTS; AID 651718, 2012; Methionine sulfoxide reductase A (Bos taurus); purified bovine MsrA, absorbance read-out; inhibition, % at 15.5 µM; hit rate 0.75% among 360,000; in the data active = inhibition above about 4.5%
MsrA activ conf = bovine MsrA activators, retest, confirmation, biochemical, absorbance, HTS; shares compounds with bovine MsrA act; purified bovine MsrA, absorbance read-out; activation, % at 10.6 µM; hit rate 12% among 1,000; in the data active = activation above about 4%;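 also: enzyme coupled to thioredoxin and thioredoxin reductase with NADPH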
Of the large screens only hits and unclear results are named; the others gave an inactive call (follow-up assays come after a bar, where shown). Sampled rows, rich in hits. Any-hit rate of the full collection: about 3.2%.

CC(C)N1Cc2nnn(Cc3ccccc3)c2-c2ccccc2S1(=O)=O	none (no result: bovine MsrA act, PG9 Ab binder, MsrA inhibitor)
Cc1cccc(C)c1NC(=O)N1CCC(n2c(=O)[nH]c3ccccc32)CC1	bovine MsrA act 7.8 | MsrA activ conf inactive
Cc1ccc(OC(C)C(=O)Nc2ccc(S(=O)(=O)Nc3cc(C)on3)cc2)cc1 (centres undefined)	none
CN(Cc1ccccc1)C(=O)c1csc([C@@H]2C[C@H](O)[C@@H](CO)O2)n1	bovine MsrA act 9.3 | MsrA activ conf inactive
O=c1cc(N2CCC3(CC2)OCCO3)[nH]c(=O)n1C1CCCCC1	bovine MsrA act 9.6 | MsrA activ conf inactive
CCOc1ccc(-n2c(SCC(=O)Nc3nccs3)nnc2-c2ccoc2C)cc1	none
COC(=O)[C@H](CC(C)C)N(Cc1cn(Cc2ccc(C)cc2)nn1)S(=O)(=O)c1ccc(F)cc1Br	none (no result: bovine MsrA act, PG9 Ab binder, MsrA inhibitor)
O=C(Cn1ncc2c1-c1ccccc1OC2)N(Cc1ccco1)C1CCCCC1	bovine MsrA act 7.7 | MsrA activ conf inactive
CCOC(=O)[C@@]12CN(C(=O)OC(C)(C)C)CC=C1N(Cc1ccc(OC)cc1)C(=O)[C@H]2CC(=O)NCCCCc1ccccc1	none (no result: bovine MsrA act, PG9 Ab binder, MsrA inhibitor)
Cc1ccc(/C=N/Nc2nncn2N)cc1	bovine MsrA act 8.5 | MsrA activ conf inactive
COc1ccc(C(=O)NNC(=S)NC(=O)/C=C/c2cccs2)cc1	none
Cc1cc(C)cc(NC(=S)N2CCCC2)c1	bovine MsrA act 11.7 | MsrA activ conf inactive
CN(CCOC(=O)c1cc2ccccc2o1)C1CN(Cc2cn(Cc3cccc(F)c3)nn2)S(=O)(=O)C1 (centres undefined)	none (no result: bovine MsrA act, PG9 Ab binder, MsrA inhibitor)
CCOc1ccccc1NC(=S)N1CCN(c2cccc(OC)c2)CC1	bovine MsrA act 8.5 | MsrA activ conf inactive
CCOC(=O)C1=C(C)N=c2s/c(=C\c3ccc(OCC(=O)O)cc3)c(=O)n2C1c1ccccc1OC (centres undefined)	none
COc1ccc(-c2nc(=S)[nH][nH]2)cc1OC	bovine MsrA act 10 | MsrA activ conf inactive
CCOC(=O)[C@@]12CCCC=C1N(CCc1ccc(Cl)cc1)C(=O)[C@H]2CC(=O)NCc1cccc2ccccc12	none (no result: bovine MsrA act, PG9 Ab binder, MsrA inhibitor)
O=C(CSc1ncnc2c1oc1ccccc12)Nc1ccccc1F	none
CC1CCCN(C(=O)COC(=O)/C=C/c2ccc(C(F)(F)F)cc2)C1 (centres undefined)	bovine MsrA act 8.7 | MsrA activ conf inactive
O=C(NCCO)C(=O)c1c(-c2ccc(Cl)cc2)cc2ccccn12	none
COCCN(CCOC)Cc1cc(=O)oc2cc(C)ccc12	bovine MsrA act 12 | MsrA activ conf inactive
O=C(OCC#CCSc1nnc(-c2cc3ccccc3cc2O)o1)c1ccc(F)cc1	none (no result: rCAG binder, bovine MsrA act, PG9 Ab binder, MsrA inhibitor)
Cc1ccc2[nH]c(=O)c(CN(C(=O)c3cccs3)c3ccccc3)cc2c1	none
CCNC(=S)N/N=C/c1cccc(/C=N/NC(=S)NCC)c1	none
COc1ccc(/C=N/Nc2nnc(C)n2N)cc1OC(C)=O	bovine MsrA act 12 | MsrA activ conf inactive
C#CCNC(=O)C1=C[C@@H](c2ccc3c(c2)OCO3)C[C@@H](OCc2ccc(CO)cc2)O1	bovine MsrA act 8.5 | MsrA activ conf inactive
CCCCOc1ccccc1C1NC(=O)NC(C)=C1C(=O)OCc1ccco1 (centres undefined)	bovine MsrA act 8.9 | MsrA activ conf inactive
COc1ccccc1NC(=O)c1cc2ccccc2o/c1=N\O	none
COc1cc(NC(=O)c2ccc(NS(=O)(=O)c3c(C)noc3C)cc2)cc(OC)c1	none
CCc1nnc(NC(=O)c2ccc(S(=O)(=O)N3CCc4ccccc4C3)cc2)s1	none
O=C(Nc1ccc(Cl)cc1)C1CCCN1S(=O)(=O)c1cccc2cccnc12 (centres undefined)	none (no result: bovine MsrA act, PG9 Ab binder, MsrA inhibitor)
COC(=O)C1CN(Cc2cn(CCC3OCCO3)nn2)CCS(=O)(=O)N1Cc1ccc(F)cc1 (centres undefined)	none (no result: bovine MsrA act, PG9 Ab binder, MsrA inhibitor)
CC1CCCCN1C(=O)CSc1nnc(-c2ccco2)n1C (centres undefined)	bovine MsrA act 26 | MsrA activ conf inactive
Cc1cc(Cl)cc2sc(=S)[nH]c12	bovine MsrA act 8.2 | MsrA activ conf inactive
O=C(Cn1c(=O)oc2ccccc21)Nc1n[nH]c(=S)s1	bovine MsrA act 7.9 | MsrA activ conf 5.5
CC(=O)NNC(=S)NC(=O)c1ccccc1	bovine MsrA act 8.3 | MsrA activ conf inactive
CCc1nnc(NS(=O)(=O)c2ccc(NC(=O)c3ccco3)cc2)s1	none
Cc1cnc(C(=O)OCC(=O)Nc2cccc(C)c2C)cn1	none
O=C(OCCN1CCCC1)C1(c2ccccc2)CCCC1	bovine MsrA act 9.6 | MsrA activ conf inactive
C[C@@H]1COc2cc(N3CCSCC3)ccc2S(=O)(=O)N1C	none (no result: bovine MsrA act, PG9 Ab binder, MsrA inhibitor)
O=C(COc1ccc(Cl)cc1)Nc1cccc(-c2ccc3nncn3n2)c1	bovine MsrA act 15 | MsrA activ conf inactive
CN(CCCC(=O)Nc1ccncc1)S(=O)(=O)c1ccc(Cl)cc1	bovine MsrA act 7.9 | MsrA activ conf inactive
O=S1(=O)CCOC[C@H](c2ccccc2)N1Cc1cccc(F)c1	bovine MsrA act 11.0 | MsrA activ conf inactive
CC1CCN(CCCNC(=O)c2coc3nc4ccccc4nc23)CC1	bovine MsrA act 9.0 | MsrA activ conf inactive
C[C@]12c3[nH]c4cc(-c5ccco5)ccc4c3CCN1C(=O)[C@@H](CC(=O)NCCC1=CCCCC1)C[C@@H]2C(=O)N1CCCCC1	bovine MsrA act 8.3 | MsrA activ conf inactive
CC(CCN1CCC(C(O)(c2ccccc2)c2ccccc2)CC1)Oc1cccc(C(F)(F)F)c1 (centres undefined)	none (no result: bovine MsrA act, PG9 Ab binder, MsrA inhibitor)
O=C1C(=O)N(Cc2cccnc2)C(c2cccc([N+](=O)[O-])c2)/C1=C(\O)c1ccc2c(c1)OCCO2 (centres undefined)	none
O=C(O)c1cc2c(ccc3ccccc32)oc1=O	none
Cn1c(N)c(S(=O)(=O)NCc2ccc(Cl)cc2)c(=O)n(C)c1=O	bovine MsrA act 8.9 | MsrA activ conf inactive
S=c1ncc2[nH]c(=S)[nH]c2[nH]1	bovine MsrA act 7.9 (no result: rCAG binder, PG9 Ab binder, sPLA2-III inh, MsrA inhibitor) | MsrA activ conf 6.2
CCCN1/C(=C2/SC(=S)N(CC)C2=O)C=Cc2ccccc21	none
O=C(NCC1CCCO1)C(=O)N/N=C/c1cc(Cl)ccc1O (centres undefined)	none
Nn1cnnc1N/N=C/c1ccc(Cl)c([N+](=O)[O-])c1	bovine MsrA act 18 | MsrA activ conf inactive
C[C@@H]1CN([C@H](C)CO)C(=O)CCCn2nncc2CO[C@@H]1CN(C)S(=O)(=O)c1ccc2c(c1)OCCCO2	bovine MsrA act 12 | MsrA activ conf inactive
COC(=O)c1cn(-c2ccc3c(c2)[C@@]2(CC(=O)N(C)C2c2ccccc2)C(=O)N3CC(C)C)nn1 (some centres undefined)	none (no result: bovine MsrA act, PG9 Ab binder, MsrA inhibitor)
COC(=O)[C@H](CC(C)C)N1Cc2nnn(Cc3ccccc3)c2-c2ccccc2S1(=O)=O	none (no result: bovine MsrA act, PG9 Ab binder, MsrA inhibitor)
O=C(CSc1ncnc2c1oc1ccccc12)Nc1cccc(C(F)(F)F)c1	bovine MsrA act 8.8 | MsrA activ conf inactive
O=C(CCN1C(=O)COc2ccccc21)N1CCN(c2ccccn2)CC1	bovine MsrA act 21.1 | MsrA activ conf inactive
